The sample as a whole holds a higher share of hits than the screen did.
PI5P4K alpha inh = inhibitors of human PI5P4K alpha; PI5P4Kalpha enzyme, ADP-Glo luminescence, 60 min; hits give low values; max response, %; 330,000 compounds, 1.2% hits; active = max response of -50% or lower; inconclusive = between -30% and -50%; inactive = -30% or higher; also: value at the top dose of about 77 µM
Target sequence (P48426 whole entry, looked up): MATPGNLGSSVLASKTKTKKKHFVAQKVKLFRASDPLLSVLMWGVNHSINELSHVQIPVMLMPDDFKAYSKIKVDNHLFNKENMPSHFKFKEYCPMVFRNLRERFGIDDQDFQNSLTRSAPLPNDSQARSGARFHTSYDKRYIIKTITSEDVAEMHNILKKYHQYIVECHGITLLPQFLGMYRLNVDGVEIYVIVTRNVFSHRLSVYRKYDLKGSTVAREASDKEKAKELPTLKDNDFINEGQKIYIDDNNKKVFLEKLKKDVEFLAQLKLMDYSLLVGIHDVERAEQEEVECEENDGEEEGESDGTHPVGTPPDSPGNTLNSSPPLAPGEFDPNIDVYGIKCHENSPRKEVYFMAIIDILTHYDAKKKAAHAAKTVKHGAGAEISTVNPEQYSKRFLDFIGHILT
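Enzyme plus substrate dispensed, test compounds pinned in, then ATP (5 microM final) added. After 60 min at RT, ADP-Glo reagent 1 for 45 min and reagent 2 for 30 min preceded luminescence imaging.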
Pin1 inh = inhibitors of human Pin1 | Pin1 FP peptide displacement, HiFluor488, 10 min | Potency, µM (highest dose often 115 µM), for the others: top-dose activity, negative = inhibition, hits mostly inhibitors | 390,000 compounds, 0.009% hits; active = well fitted inhibition curve with a large enough effect in the polarisation, with a control signal flat, not every such curve was filed as active; inconclusive = small, poorly fitted or top-dose-only effect, or effect the other way, or a change in a side signal; inactive = no such curve, though single readings can be large or run the other way; the % refers to the polarisation; also: potency is read from the fitted curve at half-maximal effect
Target sequence (Q13526 whole entry, looked up): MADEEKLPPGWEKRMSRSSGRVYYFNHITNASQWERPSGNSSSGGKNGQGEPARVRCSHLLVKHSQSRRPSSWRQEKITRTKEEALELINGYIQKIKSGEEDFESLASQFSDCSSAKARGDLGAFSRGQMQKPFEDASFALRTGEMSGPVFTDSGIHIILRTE
PI4K2A inh = PI4K2A (human) kinase inhibition; activity change, negative = inhibition, % at 76.9 µM; 420,000 compounds, 0.13% hits; AID 1346378; purified PI4K2A, ADP-Glo luminescence, 1 h; hits give low values; in the data active = activity change below about -50%; inconclusive = mostly about -30% to -49%;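 also: -100% = wells without enzyme as full effect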
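Compounds are screened against recombinant PI4K2A using PI as substrate and ATP, the latter dispensed at 300 microM. Reactions run one hour at ambient temperature before ADP-Glo detection; full inhibition defined by wells lacking enzyme.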
Tb PFK block = blocks T. brucei phosphofructokinase. O15648. AID 485367. Potency, µM (highest dose often 57.5 µM), without a hit: at the highest dose activity, negative = inhibition, hits mostly inhibitors. T. brucei PFK, ADP-Glo luminescence. 330,000 compounds, 0.17% hits;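 also: potency is read from the fitted curve at half-maximal effect; 0% = uninhibited 1x PFK enzyme wells and -100% = no-enzyme wells; nearly all actives have a fitted effect of over 60% in size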
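Compounds were pin-transferred as a titration series up to 57 uM into substrate buffer (0.5 mM F6P, 0.1 mM ATP, pH 8.0), then 1.25 nM PFK was added and reactions ran 45 min before ADP-Glo detection.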
Tb PGK inh = T. brucei PGK inhibition; P07378; PGK/GAPDH coupled, Kinase-Glo luminescence, 60 min; Potency, µM (series often up to 57.5 µM), for the others: at the highest dose activity change, negative = inhibition, hits mostly inhibitors; 380,000 compounds, 0.043% hits; AID 602233; also: potency is read from the fitted curve at half-maximal effect; nearly all actives have a fitted effect of over 60% in size
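Recombinant glycosomal PGK reaction used 1,3-bisphosphoglycerate generated in-well by GAPDH (100nM final) in 100mM TEA pH 7.6, 5mM MgCl2, 0.01% Tween-20. After 60 minutes at room temperature, ATP was read by Kinase-Glo Plus luminescence end-point.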
ADP-Glo counter = counter-screen for PI5P4K inhibitors: ADP-Glo detection interference, no enzyme; Potency, µM (top dose mostly 76.9 µM), for inactives: at the top dose activity change, negative = inhibition, hits mostly inhibitors; 1,100 tested, under 10 active; AID 743285; shares compounds with PI5P4K alpha inh; ADP-Glo detection counter-screen, luciferase luminescence, no enzyme
The depositor's hits bear a star; i = inactive; u = inconclusive; x = no result shown. Unless noted, calls follow the shape of the dose curve; as a rule, active = well fitted curve in the direction sought with a large enough effect; inconclusive = small, poorly fitted or top-dose-only effect, or another doubt; inactive = no such curve, though single readings can be large; an effect the other way counts as inactive or inconclusive. Unless noted, % is scaled to controls: 0 for no effect and ±100 for the full control effect.

SMILES | PI5P4K alpha inh | Pin1 inh | PI4K2A inh | Tb PFK block | Tb PGK inh | ADP-Glo counter
COc1cccc(-c2cc(NC=O)c3ncc(-c4cc(OC)c(OC)c(OC)c4)n3c2)c1 | u | x | -3 | x | x | x
COc1ccc2c(CC(=O)N3CCN(S(=O)(=O)c4ccc(F)cc4)CC3)coc2c1 | -53* | 9% | -14 | -11% | i | 2%
C[C@H](CO)N1C[C@H](C)[C@@H](CN(C)C(=O)Nc2ccccc2)Oc2ccc(NC(=O)Nc3ccc4c(c3)OCO4)cc2C1=O | 3 | 8% | -2 | 1% | -8% | x
CCOC(=O)c1ccc(-n2cnc3c(c2=N)C(c2cccc(OC)c2)c2c(ccc4ccccc24)O3)cc1 (stereo unspecified) | x | 10% | x | x | x | x
CC(=O)NC(c1ccc(C)cc1)c1cc([N+](=O)[O-])c2cccnc2c1O (stereo unspecified) | -59* | 4% | -29 | -1% | 3% | 3%
Cc1cccc2cc(CN(Cc3cccnc3)C(=S)NCCCN(C)C)c(=O)[nH]c12 | -53* | 2% | -4 | 2% | -3% | -3%
CCOC(=O)Cc1csc(NC(=O)c2ccc(Br)s2)n1 | x | x | x | 1% | x | x
COCCN(C(=O)COC(=O)c1cc2c(s1)CCCC2)c1c(N)n(Cc2ccccc2)c(=O)[nH]c1=O | -56* | 8% | -9 | -22% | 1% | -3%
Cc1ccc2c(c1)C(=O)C(=O)N2Cc1ccc(OC(C)C)cc1 | x | u | 12 | x | 10% | x
CN(C)C(CNC(=O)c1cc(-c2ccco2)nc2ccccc12)c1ccccc1 (stereo unspecified) | -54* | x | u | -1% | -9% | -1%
CCCCC1=CC2=CC(=O)C(C)(OC(=O)C3CCCC3)C(=O)C2=CO1 (stereo unspecified) | -73* | u | -10 | 1% | -10% | -9%
Cc1ccc(Cl)cc1N1CCN(S(=O)(=O)c2ccc3[nH]c(=O)c(=O)[nH]c3c2)CC1 | -55* | u | 1 | -5% | -7% | -3%
CC(=O)c1ccc(NC(=O)c2cnn3ccccc23)cc1 | -76* | -3% | -13 | -6% | -7% | -8%
O=C(CN1CCC(n2nnc3cc(C(F)(F)F)ccc32)CC1)NNC(=O)c1ccco1 | 1 | -1% | 0 | 3% | x | x
O=C(Oc1ccc2c(c1)OCO2)c1cc2c(s1)CCC2 | -53* | x | -14 | u | u | -9%
CCOc1ccc(Nc2nc(-c3sc(N)nc3C)cs2)cc1 | -29 | 2% | -4 | 2% | 0% | -8%
COc1ccccc1NC(=O)N1CCCC1C(=O)NCc1ccccc1 (stereo unspecified) | 1 | -1% | 6 | -1% | 3% | x
CCN(CC)c1ccc(C=C2SC(=S)NC2=O)cc1 | u | u | -2 | x | -4% | x
O=C(Cn1cc(COc2ccc(Br)cc2[N+](=O)[O-])nn1)c1ccc(O)cc1 | -57* | u | -30 | x | i | -8%
COc1cc(C(=O)Nc2scc(-c3ccccc3)c2C(=O)O)cc(OC)c1OC | -71* | -8% | 6 | 2% | i | -7%
CCC(C)NC(=O)c1ccccc1-c1ccccc1C(=O)NC(C)CC (stereo unspecified) | 15 | 0% | 0 | 1% | 4% | x
N#CC1=C2SCN(c3ccccc3)CN2C(=O)CC1c1c(Cl)cccc1Cl (stereo unspecified) | -75* | 0% | -5 | -22% | -6% | -6%
CC(C)CNC(=O)C1Nc2ccccc2C2C=CCC12 (stereo unspecified) | u | u | -7 | x | 2% | x
CS(=O)c1ccccc1O (stereo unspecified) | -2 | -1% | 11 | 3% | 0% | x
O=C(COc1ccc(Cl)cc1)NC1=NN(c2ccccc2)C(=O)C1 | -58* | -18% | -16 | 0% | -1% | -2%
SMILES | PI5P4K alpha inh | Pin1 inh | PI4K2A inh | Tb PFK block | Tb PGK inh | ADP-Glo counter
CCCNc1ccc(S(=O)(=O)N(C(C)C)C(C)C)cn1 | 13 | 8% | 1 | -3% | i | x
COc1cc(/C=C2\SC(=S)N(NS(=O)(=O)c3ccccc3)C2=O)cc(OC)c1OC | -29 | -1% | -12 | 8% | -3% | x
CCCCNC(=O)C1(C)CCC(=O)N1c1cc(C(C)(C)C)nn1C (stereo unspecified) | 4 | x | 0 | x | x | 2%
CCCCn1c(SC(C)C(=O)c2ccc(OC)cc2)nc2cc(S(N)(=O)=O)ccc21 (stereo unspecified) | x | 6% | 8 | 1% | -3% | x
Cc1cc(C)cc(NC(=O)Cn2nnc(C(=O)NCc3ccc(F)cc3)c2N)c1 | -56* | 7% | -6 | -21% | 0% | -3%
O=C(NCc1ccco1)c1c2c(nc3ccccc13)CCC2 | -71* | x | u | -24% | -24% | 0%
CC(C)C1Nc2c(O)cc(Cl)c([N+](=O)[O-])c2C2C=CCC21 (stereo unspecified) | -26 | -4% | -3 | -1% | -7% | x
COc1ccc(C(=O)NCc2nnc(SC)n2C2CCCCC2)cc1 | -54* | 1% | 1 | -6% | -1% | 9%
O=C(O)c1ccc(NCc2cccnc2)c([N+](=O)[O-])c1 | -5 | 0% | 1 | -4% | -6% | x
O=C1c2ccccc2C(=O)c2[nH]cnc21 | -11 | 10% | 1 | -5% | -14% | x
CCOc1ccc(S(=O)(=O)N2CCN(c3ccc(C)cc3C)CC2)cc1 | -110* | 6% | -4 | 0% | 1% | -2%
COc1cc(-n2nnnc2SC)c(OC)cc1Cl | 0 | 5% | 7 | 2% | 7% | x
COc1ccc(OC)c(C(c2c(C)[nH][nH]c2=O)c2c(C)[nH][nH]c2=O)c1 | 4 | 8% | u | -11% | 10% | x
O=S(=O)(c1ccc2c(c1)OCCO2)C1CCC(O)CC1 (stereo unspecified) | x | x | x | 1% | x | x
CCCNC(=O)N1C[C@H](O)COC[C@@H]2O[C@@H](CC(=O)NCCCN3CCOCC3)CC[C@H]21 | 1 | x | -2 | x | x | x
COc1ccc(OC)c(C2CC(=O)N3CN(c4cccc(Cl)c4C)CSC3=C2C#N)c1 (stereo unspecified) | -64* | 4% | 4 | -13% | -3% | -6%
O=C(CN1C(=O)C2C3C=CC(C3)C2C1=O)Nc1ccc2nccnc2c1 (stereo unspecified) | -6 | 0% | 3 | 5% | -11% | x
CC(C)(C)NC(=O)CSc1nc2ccc(NC(=O)CSc3nnnn3Cc3ccccc3)cc2s1 | -20 | 36% | -9 | -4% | -2% | x
Cc1nn(C)c2c1c(-c1ccccc1)cc(=O)n2Cc1ccc(Br)cc1F | x | u | -1 | x | -5% | x
